Laboratory results from PubChem BioAssay AID817 (Emory University Molecular Libraries Screening Center, 2007).
In all, about 140,000 compounds went through this assay and about 300 (0.21%) were called active.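 How the source made its calls: active means z-score above 3 at both the 24 hr and the 30 hr optical density reads; inactive means the rest, inconclusive results apart.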 What follows is part of a selection rich in actives, with near analogues and random picks from the rest.

Assay: growth rescue of sdo1-depleted yeast, primary screen, S. cerevisiae, bone marrow failure model (AID 817);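 further: z-score against mean and SD of all compound wells on the same plate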
Conditions: S. cerevisiae sdo1-depleted JHY4D growth rescue, at 10 µM, stronger effect = higher value, pdr5 snq2 efflux-pump mutant strain
[1] = OD600, measured here: growth rescue at 24 h

Structure (SMILES)	z-score (OD600 30 h)	z-score [1]
CC(C)NC(=S)N1CCN(S(C)(=O)=O)CC1	0.56 (inactive)	0.03
CCOc1ccccc1C1CC(c2cccc(NS(C)(=O)=O)c2)=NN1C(=O)c1ccccc1 (configuration not stated)	-0.43 (inactive)	-0.52
CCOC(=O)N1CCN(CC(=O)c2c(C)[nH]c3ccccc23)CC1	-0.21 (inactive)	-1.53
COc1ccc(/C(C)=N/NC(=O)CCC(=O)Nc2ccc(Cl)cc2Cl)c(OC)c1	5.63 (active)	5.64
N#Cc1ccccc1NC(=O)COc1c(Br)cc(Br)c2cccnc12	0.47 (inactive)	2.32
Cc1ccc(-c2nnc(SCC(=O)N/N=C/c3cccs3)n2-c2ccc(C)cc2)cc1	0.44 (inactive)	0.52
CCOc1ccc(NC(=S)N2CCC(N(C)CC3CCCO3)CC2)cc1 (configuration not stated)	0.68 (inactive)	1.31
O=C(COC(=O)/C=C/c1nc2ccccc2s1)Nc1ccccc1Oc1ccccc1	-0.21 (inactive)	0.04
COc1cccc(NC(=O)C(Sc2nc3ccccc3c(=O)n2CC(C)C)c2ccccc2)c1 (configuration not stated)	-1.02 (inactive)	-0.31
Cc1ccc(S(=O)(=O)C2C(=O)NC3(C)CC2c2ccccc2O3)cc1 (configuration not stated)	0.78 (inactive)	0.14
CSCC[C@H](NC(=O)OC(C)(C)C)C(=O)N/N=C/c1cc2ccc(C)cc2nc1Cl	-1.17 (inactive)	-0.96
Cc1c(C(=O)NCCCc2ccccc2)cccc1[N+](=O)[O-]	-0.72 (inactive)	-1.83
CCn1c(SCC(=O)N/N=C/C=C/c2ccccc2[N+](=O)[O-])nnc1-c1ccccc1	0.43 (inactive)	-0.06
O=C(COC(=O)/C=C/c1cccc(Cl)c1)NCCc1ccccc1	3.39 (active)	3.67
COC(=O)c1cc(C(=O)N(Cc2ccccc2)c2ccccn2)cc([N+](=O)[O-])c1	-0.07 (inactive)	-0.08
COc1cc(OC)c(-n2cc(-c3ccc(Cl)cc3)[nH]c2=O)cc1Cl	0.21 (inactive)	1.29
COc1cc(/C=C/C(=O)OCC(=O)Nc2cccc(Oc3ccccc3)c2)ccc1O	-0.4 (inactive)	0.4
C=CCN(c1ccc(C(=O)Nc2cc(C)cc(C)c2)cc1)S(C)(=O)=O	-0.5 (inactive)	-0.78
COC(=O)c1c(NC(=O)CN2C(=O)NC(CCc3ccccc3)C2=O)sc2c1CCCCC2 (configuration not stated)	0.43 (inactive)	0.79
N/C(=N\OC(=O)N1c2ccccc2Sc2ccccc21)c1ccc(Br)cc1	-1.34 (inactive)	-1.41
COc1cccc(-c2nnc(NC(=O)c3ccc(S(=O)(=O)N(CC(C)C)CC(C)C)cc3)o2)c1	5.73 (active)	8.93

Structure (SMILES)	z-score (OD600 30 h)	z-score [1]
COc1cccc(NC(=O)CN(C)S(=O)(=O)c2ccc(C)cc2)c1	-1.24 (inactive)	-0.78
Cc1cc(Cl)ccc1OCCCC(=O)NCc1ccncc1	-0.45 (inactive)	-0.98
Cc1sc2ncnc(Sc3nc4ccccc4s3)c2c1C	0.02 (inactive)	-0.34
Cc1ccc(C(=O)c2ccc(N3CCN(C)CC3)c([N+](=O)[O-])c2)cc1	1.82 (inactive)	1.21
O=C(NC(=S)NC1CCSC1=O)c1ccccc1F (configuration not stated)	1.34 (inactive)	0.37
Fc1ccccc1CNC(=S)Nc1ccc(Cl)cc1	-1.01 (inactive)	-0.89
O=C(N/N=C/c1ccc2c(c1)OCO2)c1ccc(Cn2cc([N+](=O)[O-])cn2)o1	0.69 (inactive)	-0.21
Cc1ccc(C(=O)CNc2ccc(F)cc2)cc1	0.78 (inactive)	-0.09
COc1ccc2c(Cl)c(-c3nnco3)sc2c1	-1.26 (inactive)	-0.79
COCCn1c(=NC(=O)c2ccccc2[N+](=O)[O-])sc2cc(S(C)(=O)=O)ccc21	-0.84 (inactive)	-0.91
CCCC1OC23CCCCC2C(C#N)(C#N)C1(C#N)C(=N)O3 (configuration not stated)	0.28 (inactive)	0.9
CC(=O)Nc1ccc(S(=O)(=O)NC2(C(F)(F)F)C(=O)Nc3c2c(=O)[nH]c(=O)n3Cc2ccccc2)cc1 (configuration not stated)	0.9 (inactive)	-0.08
CCc1ccc(C2N3CC4([N+](=O)[O-])CN2CC([N+](=O)[O-])(C3)C4(C)C)cc1 (configuration not stated)	1.48 (inactive)	1.35
CCOc1ccc(C(=O)NC(=S)Nc2ccc(NC(=O)C(C)C)cc2)cc1[N+](=O)[O-]	-0.64 (inactive)	0.38
CCCCC(NS(=O)(=O)c1ccc(C)cc1)C(=O)Oc1ccc2c3c(c(=O)oc2c1)CCC3 (configuration not stated)	3.73 (inactive)	0.78
CC1(C)C=C2[C@H]3CC[C@@H]4[C@@]5(C)CCC(=O)C(C)(C)[C@@H]5CC[C@@]4(C)[C@]3(C)CC[C@@]2(C(=O)O)CC1	-0.02 (inactive)	-0.53
O=C(CSc1ccc(C(F)(F)F)cc1[N+](=O)[O-])NCCOc1ccccc1	-0.75 (inactive)	-0.39
Cc1ccc(S(=O)(=O)/N=C(/Nc2ccccn2)c2ccc(Cl)cc2)cc1	-1.04 (inactive)	-0.87
COc1ccc(COC(=O)N/N=C(\C)CC(=O)Nc2ccc(Cl)cc2)cc1	-0.6 (inactive)	-0.79
CCc1nnc(NC(=O)[C@@H](NC(=O)c2cccc(C)c2)C(C)C)s1	0.02 (inactive)	-0.75
CCOc1cc(NC(=S)NCCCOC)c(OCC)cc1NC(=O)c1ccco1	0.22 (inactive)	-0.09

Structure (SMILES)	z-score (OD600 30 h)	z-score [1]
COC(=O)c1onc(-c2c(OC)cc(OC)cc2OC)c1C(=O)OC	0.49 (inactive)	0.26
CN(c1ccccc1)S(=O)(=O)c1ccc(Cl)c(C(=O)NCCc2c[nH]c3ccccc23)c1	0.35 (inactive)	0.28
C=CCc1ccccc1OCC(=O)N/N=C/c1ccccc1OCC	0.63 (inactive)	0.43
CN(C)C(=O)c1ccc2c(c1)C1C3CCC(C3)C1C(c1ccccc1)N2 (configuration not stated)	-0.71 (inactive)	-0.66
COc1cc(OC)cc(C(=O)NCC(=O)OCc2csc(-c3ccccc3)n2)c1	-0.49 (inactive)	-0.88
O=C(NC(=O)N1CCOCC1)c1ccccc1	0.99 (inactive)	0.24
COc1ccc(C2Nc3ccccc3C(=O)N2c2ccc(Cl)cc2)cc1Cn1cc([N+](=O)[O-])cn1 (configuration not stated)	-0.41 (inactive)	-0.21
O=C(OCC(=O)c1c[nH]c2ccccc12)c1cccc(O)c1	0 (inactive)	0
COc1ccc(/C=C/C(=O)OCC(=O)NCc2cccs2)cc1OC	1.04 (inactive)	0.67
Cc1ccc(C)c(NC(=O)CCC(=O)NNC(=O)c2cccs2)c1	0.52 (inactive)	-0.15
O=C(Cc1ccc(-c2ccccc2)cc1)NC(c1ccccc1)c1ccccc1	-0.71 (inactive)	-0.45
Cc1nnnn1/C(=C\c1ccccc1)C(=O)OCC(=O)N1CC2(C)CC1CC(C)(C)C2 (configuration not stated)	-1.27 (inactive)	-0.83
Cc1ccc(S/C(=N\S(=O)(=O)c2ccc(Cl)cc2)c2ccccc2)cc1	-0.79 (inactive)	-1.13
CCOc1cccc(OCCCOc2cccc3cccnc23)c1	-1.11 (inactive)	-0.59
CCCc1cc(=O)[nH]c(SCC(=O)N2CCN(S(=O)(=O)c3ccc(C)cc3C)CC2)n1	0.64 (inactive)	0.59
O=C1NC(c2ccccc2)CCC1(Cl)Cl (configuration not stated)	0.83 (inactive)	-0.01
O=C(CSc1nc2ccccc2c(=O)n1CCCO)N1CCc2ccccc21	-1.29 (inactive)	-0.81
CC(=O)Nc1ccc(SCC(=O)Nc2ccccc2Oc2ccccc2)cc1	-0.06 (inactive)	-0.09
CC(NC(=O)COC(=O)C1CCN(S(=O)(=O)c2ccccc2C(F)(F)F)CC1)c1ccccc1 (configuration not stated)	1.2 (inactive)	1.46
COc1ccc(CC(=O)Nc2cc(S(=O)(=O)N3CCCCC3)ccc2N2CCN(C)CC2)cc1	0.01 (inactive)	-0.4
COCCCNC(=O)CNC(=S)N(Cc1cc(OC)c(OC)c(OC)c1)C1CCCC1	1.27 (inactive)	0.62

Structure (SMILES)	z-score (OD600 30 h)	z-score [1]
COc1ccc(OC(C)C(=O)NCCc2nc3ccccc3[nH]2)cc1 (configuration not stated)	0.82 (inactive)	-0.04
N#C/C(=C\C1=C(N2CCOCC2)C(=C\c2ccccc2)/CC1)C(=O)Nc1ccccc1F	0.41 (inactive)	2.72
COc1ccc(C(=O)CSc2nnc(NC(=O)C3CC(=O)N(c4cccc(OC)c4)C3)s2)cc1 (configuration not stated)	-0.16 (inactive)	0.63
O=C(COC(=O)c1ccc(Oc2ccccc2)cc1)Nc1nnc(-c2ccccc2)o1	0.36 (inactive)	-0.67
O=[N+]([O-])c1cccc(C2=NCCS2)c1	0.63 (inactive)	0.08
COc1ccc(C(=O)NC2(C(F)(F)F)NC(=O)N(CCCc3ccccc3)C2=O)c(OC)c1OC (configuration not stated)	-0.49 (inactive)	0.17
Cc1[nH]c2ccccc2c1/C=N/NC(=O)CNC(=O)c1ccc2c(c1)OCO2	1.92 (inactive)	3.35
Cc1ccc(C(C)C)cc1OCCN1CCCC1	-1.51 (inactive)	-0.59
Cc1cc(C(=O)NNC(=S)NC(C)c2ccccc2)cs1 (configuration not stated)	0.17 (inactive)	-0.18
C=CCN1C(=O)C(Cc2ccc(OCC)cc2)SC1=Nc1ccc(C(=O)O)cc1 (configuration not stated)	-0.13 (inactive)	-0.75
c1cncc(-c2nnc3n2C2(CCCCC2)Cc2ccccc2-3)c1	-0.05 (inactive)	-0.69
CCN(C(=O)COc1cccnc1[N+](=O)[O-])C1CCS(=O)(=O)C1 (configuration not stated)	0.14 (inactive)	0.45
Cc1ccc(N=C2NC(=O)c3cccc([N+](=O)[O-])c32)cc1	0.32 (inactive)	0.33
O=C(Nc1ccc(CSc2ccccc2)cc1)c1ccc(CN2CCOCC2)cc1	-1.65 (inactive)	-1.3
CCOC(=O)C1=C(C)Nc2nc3ccccc3n2C1c1cccs1 (configuration not stated)	-0.33 (inactive)	0.25
CCOC(=O)c1c(/N=C/C2C(=O)CC(C)(C)CC2=O)sc(C)c1C	0.94 (inactive)	1.36
COc1ccccc1N1CCN(C(=O)C(=O)N/N=C/c2ccccc2F)CC1	1.25 (inactive)	0.28
Cc1ccc(Nc2ccc(C(N)=O)cc2[N+](=O)[O-])cc1	0.35 (inactive)	0.28
